Shown are actives, neighbours in structure and some others; about 12% of the full set was active somewhere.
ROMK primary = modulators of human ROMK potassium channel; P48048; Tet-inducible ROMK, thallium flux fluorescence; actives lie on both sides; B-score at 10 µM; actives 2% (n = 130,000);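 active means signal ratio slope over the read window, or its plate-corrected B-score, at least 3 SD from the plate mean, either direction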;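 further: B-score of the F/F0 ratio slope over 7 to 12 s after thallium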
WT yeast gro inh = growth inhibition of WT yeast, mitochondrial fusion screen; mitochondrial fusion phenotypic screen, WT strain; inhibition, % at 10 µM; actives 2.1% (n = 190,000); in the data active means inhibition above about 58%; tested in S. cerevisiae
Calpain2 inh = inhibitors of pig calpain II; purified calpain II, fluorogenic peptide substrate, 30 min; inhibition, % at 16 µM; actives 0.37% (n = 220,000); AID 1236;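 active means inhibition above about 50%, limit read from the data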
KCC2 mod = modulators of human KCC2 chloride dependent transport | Q9H2X9 | KCC2 cells, thallium flux FluoZin-2 fluorescence | B-score of Tl+ flux slope (higher = more flux/activation; lower = inhibition) at 10 µM | AID 1456 | actives 2.2% (n = 190,000);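 active means thallium flux slope and its plate-corrected score both differing from the plate sample mean at a set confidence after two filtering rounds, in either direction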;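 further: slope of fluorescence scaled to starting intensity during 10 to 20 s after thallium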
Target sequence (Q9H2X9 whole entry, looked up): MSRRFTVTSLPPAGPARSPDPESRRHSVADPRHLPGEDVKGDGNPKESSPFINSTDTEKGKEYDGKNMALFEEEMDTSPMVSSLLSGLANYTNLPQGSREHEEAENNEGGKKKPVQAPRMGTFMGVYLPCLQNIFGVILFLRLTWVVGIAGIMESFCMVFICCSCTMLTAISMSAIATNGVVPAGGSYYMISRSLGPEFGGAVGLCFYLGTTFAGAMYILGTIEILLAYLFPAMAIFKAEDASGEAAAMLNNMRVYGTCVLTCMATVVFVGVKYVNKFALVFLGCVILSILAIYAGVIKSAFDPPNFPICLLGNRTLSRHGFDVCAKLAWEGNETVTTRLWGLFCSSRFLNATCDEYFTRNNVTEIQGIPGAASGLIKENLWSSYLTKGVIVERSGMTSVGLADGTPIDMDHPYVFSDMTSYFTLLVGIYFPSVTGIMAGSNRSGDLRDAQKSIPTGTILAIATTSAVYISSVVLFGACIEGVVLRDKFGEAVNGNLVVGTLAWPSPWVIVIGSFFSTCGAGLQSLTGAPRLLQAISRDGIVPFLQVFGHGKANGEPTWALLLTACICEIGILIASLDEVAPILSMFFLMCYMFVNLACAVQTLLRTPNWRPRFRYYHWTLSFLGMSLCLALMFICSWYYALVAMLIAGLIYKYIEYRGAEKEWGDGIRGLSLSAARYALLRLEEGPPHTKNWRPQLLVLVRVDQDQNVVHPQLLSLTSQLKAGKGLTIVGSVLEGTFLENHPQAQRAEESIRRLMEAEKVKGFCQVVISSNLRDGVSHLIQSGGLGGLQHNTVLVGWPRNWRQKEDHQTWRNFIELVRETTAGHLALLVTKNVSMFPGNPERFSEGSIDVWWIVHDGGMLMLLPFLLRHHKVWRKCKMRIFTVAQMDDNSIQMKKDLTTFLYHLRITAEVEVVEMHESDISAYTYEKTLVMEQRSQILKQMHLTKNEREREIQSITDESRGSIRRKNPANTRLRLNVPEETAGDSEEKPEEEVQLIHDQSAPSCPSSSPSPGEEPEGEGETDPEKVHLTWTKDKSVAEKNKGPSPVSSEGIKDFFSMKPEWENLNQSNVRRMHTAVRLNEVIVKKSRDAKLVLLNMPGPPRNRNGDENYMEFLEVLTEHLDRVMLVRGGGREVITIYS
L major viab = Leishmania major promastigote growth inhibition; inhibition, % at 10 µM; AID 1063; Leishmania major promastigotes, resazurin fluorescence viability; actives 9% (n = 200,000); in the data active means inhibition above about 50%;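 further: promastigotes grown with compound for 44 hours at 28 °C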
* = called active by the depositor; i = inactive; nt = no result shown.

SMILES	ROMK primary	WT yeast gro inh	Calpain2 inh	KCC2 mod	L major viab
CCC(=O)Nc1cccc(NC(=S)NC(=O)c2cccc(C)c2)c1	nt	9	16	0.39	10
O=C(N/N=C\c1ccc([N+](=O)[O-])o1)c1cncc(Br)c1	0.071	nt	-3	1.8	nt
O=C(CSc1nnc(COc2ccc(Cl)cc2)o1)N1c2ccccc2CCc2ccccc21	nt	1	21	0.48	67*
COCCn1nnnc1C(c1ccccc1)N1CCN(c2ccccc2)CC1 (stereo not given)	-0.07	-8	-10	2.9	1
CC(=O)Nc1ccc(-c2cc(C(=O)O)c3ccc(C)cc3n2)cc1	nt	nt	-318	nt	nt
CC(C)Cn1c(N)c(C(=O)COC(=O)c2cc(-c3ccco3)nc3ccccc23)c(=O)n(C)c1=O	1.3	2	-207	0.16	77*
CCC(=O)NC(=S)NNC(=O)c1ccccc1[N+](=O)[O-]	0.056	-2	-17	-0.87	-1
CCCn1c2c(c(O)c(C(=O)Nc3ccccc3)c1=O)CCCC2	nt	44	16	0.97	-4
Cc1ccc(C)c(OCC(=O)Nc2ccc3c(c2)OCO3)c1	nt	-3	-39	1	82*
CC(=O)c1c(N2CCN(Cc3ccccc3)CC2)nc(=S)n(Cc2ccccc2)c1C	-2.5	8	12	-3.4	63*
COC(=O)c1cc2occc2n1Cc1ccc(Cl)cc1	0.27	35	-21	1.3	56*
Cc1ccnc(N2C(=O)c3cccc4c([N+](=O)[O-])ccc(c34)C2=O)c1	nt	57	-131	nt	100*
CCC(=O)NNc1nc2c(C)cc(C)cc2s1	0	14	16	nt	-6
COc1ccc(NS(=O)(=O)c2ccc(OC)c(N(C)S(=O)(=O)c3ccc(Cl)cc3)c2)cc1	nt	-2	-24	nt	100*
COc1ccc(-c2cc(N3C(=O)Nc4ccccc4N3O)n[nH]2)c(OC)c1	0.94	-6	-10	0.13	-3
CC1N(C)c2cc(NC(=O)c3ccco3)ccc2C1(C)C (stereo not given)	nt	68	-5	-0.47	22
CCn1cc(C(=O)NCc2ccco2)c(=O)c2cc(S(=O)(=O)N3CCCCCC3)ccc21	nt	-7	36	0.56	28
CC(C)(C)c1ccc(C(=S)N2CCN(c3ccccc3)CC2)cc1	nt	nt	13	1.5	nt
CCOC(=O)c1ccc(NC(=O)CSc2nnc(CCc3ccc(C)o3)n2-c2ccccc2)cc1	nt	13	-16	-1.2	52*
OC(COc1ccccc1)CN1CCCC1 (stereo not given)	-0.65	-3	-25	1.5	-5
O=C(c1ccccc1)N1CCCCC(Cl)C1=O (stereo not given)	-0.16	-15	-10	0.99	-8
Cc1ccccc1C(=O)NC(=S)NCCc1ccccc1	-1.7	46	5	8.3*	0
Cc1cccc(NC(=S)NNC(=O)c2csc3c2CCCC3)c1	-1	40	19	21*	-7
CC(CCc1ccccc1)NC(=O)CSc1cccc[n+]1[O-] (stereo not given)	0.33	-6	53*	0.04	-8
CCN1C(=O)/C(=C/c2nc3ccccc3c(=O)n2-c2ccc(C)cc2)c2ccccc21	nt	4	-25	0.27	99*
SMILES	ROMK primary	WT yeast gro inh	Calpain2 inh	KCC2 mod	L major viab
CCC(C)NCCOCCOc1ccccc1-c1ccccc1 (stereo not given)	-2.8	12	17	0.43	85*
N=c1c2c(-c3ccccc3)c(-c3ccccc3)n(Cc3ccccc3)c2ncn1CCO	nt	2	-40	0.14	100*
COc1ccc(-c2nnc(Sc3nc4ccccc4o3)c3ccccc23)cc1	0.024	0	-33	-0.061	88*
O=C(NCCc1c[nH]c2ccccc12)/C(=C\c1cccnc1)NC(=O)c1ccccc1F	nt	nt	-7	-1.1	nt
COc1ccc(S(=O)(=O)NCc2ccco2)cc1N(C)S(=O)(=O)c1ccccc1	nt	-2	-8	nt	60*
O=C1C(=O)N(CCN2CCOCC2)C(c2ccccn2)/C1=C(/O)c1ccccc1 (stereo not given)	-0.072	-8	10	nt	5
Cc1ccc(NC(=O)CCC(=O)NNC(=O)COc2ccccc2)c(C)c1	0.14	7	16	1.2	-4
COC(=O)CCC(=O)Nc1sc(Cc2ccccc2)c(C)c1C(N)=O	0.2	64*	22	-0.032	-9
Cc1ccccc1-n1c(SCC(=O)N2CCC(C(=O)O)CC2)nnc1-c1ccncc1	0.053	5	-18	-0.05	0
O=C(COC(=O)c1ccc(-c2ccc([N+](=O)[O-])cc2)o1)NC(=O)NC12CC3CC(CC(C3)C1)C2	nt	38	6	0.4	98*
Cn1c(Cc2ccccc2)nnc1SCC(=O)c1ccc(Br)s1	nt	63*	0	nt	12
COc1ccc(N2C(=O)N(Cc3ccc(C)cc3)c3ccccc3S2(=O)=O)cc1	0.27	5	50*	-1.4	5
O=[N+]([O-])c1ccccc1S(=O)(=O)NCCC1=CCCCC1	-0.17	71*	-18	-1.3	0
CN1CCN(C(=O)c2ccccc2NC(=O)c2cccs2)CC1	nt	-12	-22	0.7	-5
CC(=O)Nc1ccc(S(=O)(=O)Nc2nc3ccccc3nc2Nc2cccc(S(N)(=O)=O)c2)cc1	nt	nt	1	-0.038	nt
O=[N+]([O-])c1ccc(NNC(=S)Nc2ccccc2)cc1	0.32	35	26	0.88	53*
CC(C)(C)NC(=O)NC(=O)CN1CCc2ccccc21	-0.24	14	23	-0.39	12
CC(C)OC(=O)CC(NC(=O)OC(C)(C)C)c1ccccc1 (stereo not given)	0.23	-17	-4	-0.15	-4
CC(=O)NCCNC(=O)c1ccc(NC2=NC3CS(=O)(=O)CC3S2)cc1 (stereo not given)	0.13	nt	-25	-0.27	nt
COc1ccccc1N=C1SCC(=O)N1c1ccccc1OC	-0.63	5	-9	1.2	-4
COC(=O)c1cc(=O)n(-c2ccc(F)cc2)c(=Nc2ccc(F)cc2)s1	0.52	47	-14	-0.93	92*
CCCOc1ccc(C(=O)CCN2CCCCC2)cc1	0.32	-8	-25	0.13	90*
Cc1ccc(NC(=S)N(CCCN2CCOCC2)Cc2cccnc2)cc1C	-0.3	-10	-27	-0.41	64*
O=C(CNC(=S)N(Cc1ccccc1)Cc1cccnc1)NCCc1ccccc1	-1.4	-8	21	0.25	29
CCC(CC)C(=O)Nc1cccc(C(=O)Nc2ccc(S(N)(=O)=O)cc2)c1	0.34	-13	0	nt	3
N#CC1=C2SCN(Cc3ccccc3)CN2C(=O)CC1c1ccccc1F (stereo not given)	nt	11	-10	-1.5	0
CCCCn1c(SCC(=O)/C(C#N)=C(\C)N)nc2ccccc2c1=O	3*	-22	-17	24*	8
COc1ccc(/C=C(\C#N)C(=O)NCC(c2ccc(F)cc2)N2CCOCC2)cc1 (stereo not given)	nt	nt	6	-0.28	nt
CC(C)CCn1c(O)c(N=NC(=O)Cn2ccc(C(F)(F)F)n2)c2ccccc21	0.019	-8	19	1.1	52*
